Experimental data taken from publication PMC4336329 (PLoS ONE, 2015).
Screen size: about 310,000 compounds; about 2,200 (0.71%) showed an effect of 50% or more. Effects have a minus sign here. What follows is part of a selection rich in strong results, with near analogues and random picks from the rest.

What follows are molecules tested against human ether-à-go-go-related gene (hERG) potassium channel (human, UniProt Q12809) (assay: primary screen, population patch clamp on CHO cells stably expressing hERG; higher = less effect of the substance).
human ether-à-go-go-related gene (hERG) potassium channel, sequence (Q12809 whole entry, looked up): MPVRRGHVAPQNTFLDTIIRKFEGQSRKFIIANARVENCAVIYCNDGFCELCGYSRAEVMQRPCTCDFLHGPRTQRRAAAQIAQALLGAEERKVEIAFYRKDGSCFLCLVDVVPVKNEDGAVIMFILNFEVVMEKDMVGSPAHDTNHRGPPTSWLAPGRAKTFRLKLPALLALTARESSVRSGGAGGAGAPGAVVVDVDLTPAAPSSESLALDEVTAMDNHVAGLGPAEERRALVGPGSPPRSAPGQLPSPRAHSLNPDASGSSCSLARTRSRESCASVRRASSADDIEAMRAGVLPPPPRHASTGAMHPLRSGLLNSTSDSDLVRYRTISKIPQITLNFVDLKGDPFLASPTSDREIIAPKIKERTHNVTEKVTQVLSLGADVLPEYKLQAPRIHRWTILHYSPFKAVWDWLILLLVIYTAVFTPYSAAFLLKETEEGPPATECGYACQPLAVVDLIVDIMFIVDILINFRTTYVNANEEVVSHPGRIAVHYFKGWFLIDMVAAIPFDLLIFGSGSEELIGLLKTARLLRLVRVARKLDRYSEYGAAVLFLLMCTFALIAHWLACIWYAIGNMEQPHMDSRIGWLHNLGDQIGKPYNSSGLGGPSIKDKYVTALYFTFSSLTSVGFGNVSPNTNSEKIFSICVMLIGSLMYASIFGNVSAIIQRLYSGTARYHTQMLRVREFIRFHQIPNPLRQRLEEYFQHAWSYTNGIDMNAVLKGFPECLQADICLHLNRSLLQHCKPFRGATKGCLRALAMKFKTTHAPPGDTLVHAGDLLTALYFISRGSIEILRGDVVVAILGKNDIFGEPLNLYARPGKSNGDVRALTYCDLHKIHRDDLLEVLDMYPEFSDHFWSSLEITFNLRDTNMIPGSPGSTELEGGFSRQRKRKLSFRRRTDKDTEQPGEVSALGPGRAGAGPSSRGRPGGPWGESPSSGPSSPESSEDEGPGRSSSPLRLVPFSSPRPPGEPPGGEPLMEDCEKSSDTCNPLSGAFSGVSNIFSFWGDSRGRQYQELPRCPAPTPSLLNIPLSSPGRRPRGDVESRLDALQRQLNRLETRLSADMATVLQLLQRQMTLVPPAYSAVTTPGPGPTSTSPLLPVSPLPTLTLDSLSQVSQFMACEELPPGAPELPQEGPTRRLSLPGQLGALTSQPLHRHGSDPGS
With O=C(Nc1ccc(Cl)cc1)c1cncs1 the “hERG current change (%, negative = inhibition) at 1uM” value was 11.3%.
CN1C(=O)/C(=C\c2cc(Br)cs2)c2ccccc21 was tested, and the “hERG current change (%, negative = inhibition) at 1uM” value was 12.7%.
With COc1ccc(-c2csc(N(CCCN(C)C)C(=O)c3cccs3)n2)cc1.Cl the “hERG current change (%, negative = inhibition) at 1uM” value was -51.6%.
In the case of OCCC1CN(Cc2cccc3nccnc23)CCN1Cc1ccc(F)c(F)c1 (stereo not drawn), the “hERG current change (%, negative = inhibition) at 1uM” value is reported as -11.8%.
In the case of Cc1nc(C)c(-c2ccccc2)c(=O)[nH]1, the “hERG current change (%, negative = inhibition) at 1uM” value is reported as 12.8%.
With COc1ccc(CC2(CO)CCN(Cc3cccc(OC)c3OC)CC2)cc1 the “hERG current change (%, negative = inhibition) at 1uM” value was -17.3%.
CC(C)(C)c1ccc(OCCCC(=O)N2CCOCC2)cc1 was tested, and the “hERG current change (%, negative = inhibition) at 1uM” value was -2.13%.
CN(C)C(=O)/C(=C/c1ccc(-c2cccc([N+](=O)[O-])c2)o1)NC(=O)c1ccccc1 was tested, and the “hERG current change (%, negative = inhibition) at 1uM” value was 5.68%.
For CCOC(=O)N1CCC(N2CCCC(C(=O)c3ccc4cc(OC)ccc4c3)C2)CC1 (stereo not drawn), the “hERG current change (%, negative = inhibition) at 1uM” value was -55.1%.
For O=C(O)c1ccc(S(=O)(=O)NCc2ccc3c(c2)OCO3)cc1, the “hERG current change (%, negative = inhibition) at 1uM” value was 11.3%.
In the case of O=C(Nc1ccccc1)N(C1=NCCCCS1)c1cccc2ccccc12, the “hERG current change (%, negative = inhibition) at 1uM” value is reported as 5.62%.
CN(CC1CCCN(CCc2ccc(Cl)cc2)C1)C(=O)c1ccoc1 (stereo not drawn) was tested, and the “hERG current change (%, negative = inhibition) at 1uM” value was -85.3%.
For O=C(c1cccc(C(F)(F)F)c1)N1CCN(S(=O)(=O)c2ccc(Cl)s2)CC1, the “hERG current change (%, negative = inhibition) at 1uM” value was 3.68%.
In the case of Cc1ccc(C2=NN(CCC(=O)NCCCN3CCOCC3)C(=O)CC2)cc1, the “hERG current change (%, negative = inhibition) at 1uM” value is reported as -9.94%.
With CCOc1ccccc1N1CCN(CC(O)COCc2cccs2)CC1 (stereo not drawn) the “hERG current change (%, negative = inhibition) at 1uM” value was -1.54%.
In the case of CNC(=S)NNC(=O)c1ccccc1Br, the “hERG current change (%, negative = inhibition) at 1uM” value is reported as 15.2%.
With O=S(=O)(NCCc1ccncc1)c1cc(Br)ccc1F the “hERG current change (%, negative = inhibition) at 1uM” value was 2.96%.
With CC1CCN(CC(C)OC(=O)c2ccc3c(c2)OCCO3)CC1.Cl (stereo not drawn) the “hERG current change (%, negative = inhibition) at 1uM” value was 3.75%.
Cc1cccn2c(=O)c3cc(C(=O)NCc4cccnc4)c(=N)n(C(C)C)c3nc12 was tested, and the “hERG current change (%, negative = inhibition) at 1uM” value was -67.3%.
In the case of CCCNC(=O)CN(Cc1ccccc1F)S(=O)(=O)c1ccc(C)cc1, the “hERG current change (%, negative = inhibition) at 1uM” value is reported as 5.85%.
In the case of CCOC(=O)c1nc(Nc2ccc(C(=O)O)cc2)c2ccccc2n1.Cl, the “hERG current change (%, negative = inhibition) at 1uM” value is reported as 11.2%.
In the case of COc1ccc(Nc2nc3ccccc3n2C)cc1, the “hERG current change (%, negative = inhibition) at 1uM” value is reported as 13.1%.
In the case of Cc1cc(C)cc(NC(=S)NC2CC3CCCC(C2)N3C2CCCC2)c1 (stereo not drawn), the “hERG current change (%, negative = inhibition) at 1uM” value is reported as -52.3%.
O=C(NCCc1cccs1)C1CC(c2c(Cl)cccc2Cl)=NO1 (stereo not drawn) was tested, and the “hERG current change (%, negative = inhibition) at 1uM” value was 10.6%.
With CCOc1ccccc1CN1CCN(Cc2cccc3c2OCO3)CC1CCO (stereo not drawn) the “hERG current change (%, negative = inhibition) at 1uM” value was -2.66%.
In the case of O=P(O)(CCc1ccccc1)C(O)c1ccccc1 (stereo not drawn), the “hERG current change (%, negative = inhibition) at 1uM” value is reported as 5.09%.
COCCNC(=O)c1cc2c(=O)n3cccc(C)c3nc2n(Cc2ccncc2)c1=N was tested, and the “hERG current change (%, negative = inhibition) at 1uM” value was -31.5%.
CCc1ccc2oc(C(=O)N3CCN(c4ccc(OC)cc4)CC3)cc(=O)c2c1 was tested, and the “hERG current change (%, negative = inhibition) at 1uM” value was 1.45%.
With CCOC(=O)c1c(NC(=O)C2C3C=CC(C3)C2C(=O)O)sc2c1CCC(CC)C2 (stereo not drawn) the “hERG current change (%, negative = inhibition) at 1uM” value was 14%.
With CCn1c(N2CCN(Cc3ccc([N+](=O)[O-])cc3)CC2)nc2ccccc21.Cl the “hERG current change (%, negative = inhibition) at 1uM” value was -81.2%.
In the case of CCOC(=O)C1CCN(C(=O)Cn2cc(C(=O)C3CC3)c3ccccc32)CC1, the “hERG current change (%, negative = inhibition) at 1uM” value is reported as 13.4%.
With CCn1c(=O)c(C(=O)CN2CCOCC2)c(N)n(Cc2ccccc2)c1=O the “hERG current change (%, negative = inhibition) at 1uM” value was -0.674%.
Cc1cc(C)cc(NC(=S)NCCN(C2CCCCC2)C2CCCC2)c1 was tested, and the “hERG current change (%, negative = inhibition) at 1uM” value was -59.7%.
For COc1cccc(C(=O)CN(C(=O)c2ccc(Cl)cc2Cl)N2C(=O)c3ccccc3C2=O)c1, the “hERG current change (%, negative = inhibition) at 1uM” value was 8.71%.
With O=C(CSc1nnc(CNC(=O)c2ccc(F)cc2)o1)Nc1nccs1 the “hERG current change (%, negative = inhibition) at 1uM” value was 13.2%.
In the case of Cc1cc(-c2nn(-c3ccccc3F)cc2CN2CCN(c3ccncc3)CC2)c(C)s1, the “hERG current change (%, negative = inhibition) at 1uM” value is reported as -69.3%.
For Cc1ccc(SCC(=O)Nc2ccc(N3CCN(C)CC3)c(F)c2)c(C)c1, the “hERG current change (%, negative = inhibition) at 1uM” value was -47.8%.
In the case of N#Cc1nc(COc2ccc(Cl)cc2)oc1N1CCCC1, the “hERG current change (%, negative = inhibition) at 1uM” value is reported as -2.53%.
With CNC(=O)NC(=O)CSc1nnc(C(F)(F)F)n1C the “hERG current change (%, negative = inhibition) at 1uM” value was 8.32%.
In the case of CN(CCNC(=O)c1ccc(CS(=O)(=O)c2ccc(Br)cc2)o1)CCc1ccccc1, the “hERG current change (%, negative = inhibition) at 1uM” value is reported as -42%.
CCn1cc(CN(C)C(=O)/C=C/c2ccc([N+](=O)[O-])cc2)c(C)n1 was tested, and the “hERG current change (%, negative = inhibition) at 1uM” value was -35.3%.
With O=C(CN1CCCC1)Nc1ccc(OCc2ccccc2)cc1 the “hERG current change (%, negative = inhibition) at 1uM” value was 8%.
